The entries come from a sample that favours hits as a whole.
Dicer processing = blocks human Dicer maturation of pre-miR-21 | Q9UPY3 | cat-ELCCA pre-miR-21 Dicer processing, chemiluminescence; stronger effect = higher value | z-score at 25 µM | 6% of 47,000 active; in the data active = z-score above about 3, passing the limit was not always enough;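 note: plate controls were vehicle for no effect and no enzyme for full effect; higher signal means more uncleaved substrate so more Dicer inhibition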
Target sequence (Q9UPY3 whole entry, looked up): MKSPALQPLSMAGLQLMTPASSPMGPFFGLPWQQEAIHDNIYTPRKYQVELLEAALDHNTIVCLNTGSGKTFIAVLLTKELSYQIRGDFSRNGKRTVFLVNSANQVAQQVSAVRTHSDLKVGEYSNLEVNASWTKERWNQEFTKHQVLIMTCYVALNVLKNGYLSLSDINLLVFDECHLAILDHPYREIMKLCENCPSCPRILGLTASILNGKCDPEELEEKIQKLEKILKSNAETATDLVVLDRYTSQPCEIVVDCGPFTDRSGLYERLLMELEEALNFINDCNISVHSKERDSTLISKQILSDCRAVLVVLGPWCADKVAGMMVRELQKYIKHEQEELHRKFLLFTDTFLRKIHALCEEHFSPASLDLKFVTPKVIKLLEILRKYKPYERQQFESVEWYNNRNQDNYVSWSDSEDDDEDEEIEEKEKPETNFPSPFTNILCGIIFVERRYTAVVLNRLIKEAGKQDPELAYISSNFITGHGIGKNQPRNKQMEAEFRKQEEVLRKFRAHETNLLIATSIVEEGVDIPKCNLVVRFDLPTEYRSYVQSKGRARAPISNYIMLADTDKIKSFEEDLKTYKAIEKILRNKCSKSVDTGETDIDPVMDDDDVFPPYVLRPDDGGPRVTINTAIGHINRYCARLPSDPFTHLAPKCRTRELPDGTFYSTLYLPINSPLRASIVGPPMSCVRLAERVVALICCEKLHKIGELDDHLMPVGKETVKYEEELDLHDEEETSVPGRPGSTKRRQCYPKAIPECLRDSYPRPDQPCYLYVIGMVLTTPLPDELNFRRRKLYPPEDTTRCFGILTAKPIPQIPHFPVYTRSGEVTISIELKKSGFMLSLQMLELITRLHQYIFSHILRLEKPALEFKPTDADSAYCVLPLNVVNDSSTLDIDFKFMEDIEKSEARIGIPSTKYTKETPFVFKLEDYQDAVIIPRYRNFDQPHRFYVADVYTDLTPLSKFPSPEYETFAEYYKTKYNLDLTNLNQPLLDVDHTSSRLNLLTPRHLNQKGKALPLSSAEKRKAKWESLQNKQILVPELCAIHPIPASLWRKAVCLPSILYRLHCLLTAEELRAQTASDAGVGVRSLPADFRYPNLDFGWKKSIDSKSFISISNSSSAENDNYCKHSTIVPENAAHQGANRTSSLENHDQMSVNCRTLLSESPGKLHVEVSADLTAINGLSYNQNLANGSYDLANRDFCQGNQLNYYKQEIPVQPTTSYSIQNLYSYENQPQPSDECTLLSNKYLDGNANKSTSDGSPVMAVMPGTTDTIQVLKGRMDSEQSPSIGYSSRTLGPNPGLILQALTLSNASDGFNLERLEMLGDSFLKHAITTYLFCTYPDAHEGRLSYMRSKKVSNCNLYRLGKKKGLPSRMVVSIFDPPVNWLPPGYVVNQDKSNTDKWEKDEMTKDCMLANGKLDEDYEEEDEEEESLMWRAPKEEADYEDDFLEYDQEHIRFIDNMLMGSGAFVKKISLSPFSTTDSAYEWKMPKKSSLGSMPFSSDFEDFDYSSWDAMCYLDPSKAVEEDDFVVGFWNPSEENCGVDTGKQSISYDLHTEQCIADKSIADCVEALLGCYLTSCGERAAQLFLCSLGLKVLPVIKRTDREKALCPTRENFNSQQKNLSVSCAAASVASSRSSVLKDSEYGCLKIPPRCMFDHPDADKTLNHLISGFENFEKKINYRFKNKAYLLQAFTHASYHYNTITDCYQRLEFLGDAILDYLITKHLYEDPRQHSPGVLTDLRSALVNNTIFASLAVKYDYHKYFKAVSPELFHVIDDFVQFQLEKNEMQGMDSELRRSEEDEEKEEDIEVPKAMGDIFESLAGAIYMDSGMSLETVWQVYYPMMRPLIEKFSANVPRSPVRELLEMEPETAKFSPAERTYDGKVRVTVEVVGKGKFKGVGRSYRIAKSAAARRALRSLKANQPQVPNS
Active calls of the source: *.

SMILES	Dicer processing
CN(CCOC(=O)c1cccs1)C(C)(C)C	0.76
O=C(Nc1cccnc1)c1cc2nc(-c3ccc(Cl)cc3)cc(C(F)(F)F)n2n1	-2.24
O=C(CSc1nc2c(Cl)cc(Cl)cc2s1)Nc1cc(Cl)cc(Cl)c1	-0.38
O=C1c2oc3ccc(Cl)cc3c(=O)c2C(c2ccc(O)cc2)N1Cc1ccccc1 (stereo not given)	1.21
Cc1ccc(C(=O)c2cc(O)c(O)c([N+](=O)[O-])c2)cc1	8.45*
CN(C)c1ccc(C2C3C(=O)N(Cc4ccccc4)C(=O)C3ON2c2ccccc2)cc1 (stereo not given)	3.29*
CC1=C(C#N)C(c2cccc(Oc3ccccc3)c2)C2=C(CCCC2=O)N1 (stereo not given)	0.8
Cc1ccc([N+](=O)[O-])c(NC(=O)c2nn(-c3ccccc3)nc2C)c1C	-1.16
O=C1CS(=O)(=O)CC(=O)N1c1ccc(F)cc1F	0.4
CC1=C(C(=O)Nc2cccc(C)n2)C(c2ccc3c(c2)OCO3)C2=C(CC(C)(C)CC2=O)N1 (stereo not given)	2.33
CCc1cc2c(=O)c(-c3nc4ccccc4n3C)c(C)oc2cc1O	1.29
COc1ccc(C2/C(=C(/O)c3ccccc3)C(=O)C(=O)N2CCO)cc1OC (stereo not given)	-1.79
CCOc1ccc(S(=O)(=O)N2CCSC2c2ccc(OC)c(OC)c2)cc1 (stereo not given)	3.3*
Cc1ccc(N=Cc2c(C)[nH]n(-c3ccc(C)cc3)c2=O)cc1	3.97*
CC(c1ccccc1)N1CNc2c(c(=O)n(C)c(=O)n2C)C1 (stereo not given)	0.51
O=C(CN1C(=O)c2cccc3cccc1c23)NCCSCc1ccco1	-0.57
Cc1c2cnn(C)c(=O)c2c(C)n1Cc1cccs1	0.4
COc1ccc(C2CC(=O)C3=C(C2)Nc2ccccc2NC3c2cccc3ccccc23)cc1 (stereo not given)	-1.35
Cc1ccc(-c2c3c(=O)n(C)c(=O)n(C)c3c3cccnn23)cc1	0.09
COc1cccc(-c2cnc(Nc3ccc(F)cc3)s2)c1	-2.77
Cc1ccc(C(=O)Nc2cnc3sc(C)nn3c2=O)cc1	4.79*
Cc1ccc(Cl)cc1NCN1C(=O)CNC1=S	13.1
Cc1cc(C)c2c(N)c(C(=O)c3ccccc3Cl)sc2n1	-2.3
O=C(NCc1ccc(S(=O)(=O)NCCc2ccccc2)s1)c1ccccc1	9.6
Cc1cccc2[nH]c(-c3ccccc3)nc12	-0.58
SMILES	Dicer processing
CSc1ccc(C)c(NC(=O)N(Cc2ccccc2)C(=O)CC#N)c1	-0.28
CCN1C(=O)C2(/C(=C(/O)c3ccc(C)c(F)c3)C(=O)C(=O)N2CCN(C)C)c2ccccc21 (stereo not given)	2.13
COC(=O)c1csc(S(=O)(=O)NCc2nn(-c3ccccc3)nc2C)c1OC	-1.18
Cc1ccc(-n2c(=O)[nH]c3sc(-c4ccccc4)cc3c2=O)cc1	3.16*
COC(=O)C1=C(C(=O)OC)SC(=C2C(=S)C(C)(C)N3C(=O)C(=O)c4c(C)c(C)cc2c43)S1	0.01
CCc1ccc(CNCc2ccc3c(c2)OCO3)cc1	1.59
COC(=O)CN1c2ccccc2NC2=C(C(=O)CC(C)(C)C2)C1c1ccco1 (stereo not given)	-1.05
COc1ccc(-c2cc(-c3ccc(OC)cc3)c3c(=O)n(C)c(=O)n(C)c3n2)cc1	3.4*
N#CC(C(=O)c1cccc(C(F)(F)F)c1)=C1SCCCCS1	0.81
O=C1CCCC2=C1C(c1ccc3c(c1)OCO3)n1nc(-c3cccc(Cl)c3)nc1N2 (stereo not given)	4.07*
C#CCN1C(=O)C(O)(CC(=O)c2ccco2)c2cc(Br)ccc21 (stereo not given)	2.12
CC(C)NC(=O)n1nccc1-c1cc(-c2ccccc2)no1	-0.13
CC1(C)CC(=O)C2=C(C1)N1C(=C(C#N)C2c2ccccc2F)N=C(N)c2ccccc21 (stereo not given)	3.19*
C1=CC2c3cc(-c4ccccc4)ccc3NC(c3ccncc3)C2C1 (stereo not given)	-0.17
c1ccc(-c2nn3c(-c4ccccc4)nnc3s2)cc1	-0.02
Cc1cc2nc(-c3ccc(NC(=O)c4ccc([N+](=O)[O-])o4)cc3)oc2cc1C	-0.13
Cc1cccc(OCc2nc(-c3ccncc3)no2)c1C	0.45
CCN1C(=O)C2(/C(=C(/O)c3ccc(OC)cc3)C(=O)C(=O)N2CCCOC)c2ccccc21 (stereo not given)	1.97
C=CCN1C(=O)C(O)(CC(=O)c2ccc(C)cc2C)c2ccccc21 (stereo not given)	-1.03
CCOC(=O)c1ccc(-n2nc(C)cc2C)cc1	-0.71
CC(C)C(=O)Nc1nc(NC(=O)C(C)C)nc(-c2ccccc2C(F)(F)F)n1	3.21*
Cc1ccc(N2C(=O)CC(N3CCN(Cc4ccc5c(c4)OCO5)CC3)C2=O)cc1Cl (stereo not given)	-0.83
CN1C(=O)CN(C2CCCCC2)C(=O)c2ccccc21	2.52
Fc1ccc(-c2cn3cc(Cc4ccccc4Cl)sc3n2)cc1	0.06
COC(=O)Cn1cc(C(=O)c2ccccc2)c2ccccc21	3.61*
SMILES	Dicer processing
COc1ccc(S(=O)(=O)NCCC#N)cc1OC	0.71
O=S(=O)(c1cc(Br)c(Br)s1)N1CCCC1	3.14*
Cc1cc(NCCc2ccc(Cl)cc2)c2nncn2n1	2.42
CCOC(=O)c1c(N)oc2c(-c3ccc(C)c(C)c3)c3c(C(=O)OCC)c(N)oc3cc12	4.99*
CC(NC(=O)C(C)(C)C)C1CC2CCC1C2 (stereo not given)	0.75
CCCOC(=O)C1=C(C)NC2=C(C(=O)CC(C)(C)C2)C1c1cccc(Cl)c1 (stereo not given)	-0.11
Cc1cc(NC(=O)c2nccnc2C(=O)O)n(C)n1	-0.99
CCCN1C(=O)C2(/C(=C(/O)c3ccccc3)C(=O)C(=O)N2CCCN(C)C)c2ccccc21 (stereo not given)	4.43*
CCOC(=O)c1cc(C#N)c(C)nc1N1CCN(S(=O)(=O)c2ccccc2)CC1	-1.18
O=C1C(O)=C(C(=Nc2ccccc2)c2ccccc2)C(=O)N1c1ccc(Cl)cc1	1.12
Cc1cc(C)nc(SCC(=O)Nc2ncc3c(n2)CCCC3=O)n1	-0.46
CCOC(=O)c1cc(C#N)c(Sc2ccccc2N)nc1C(F)(F)F	-2
Cn1c(=O)c2c(-c3ccccc3)n(C(CO)(CO)CO)cc2n(C)c1=O	0.81

Compound activity deposited in PubChem by Center for Chemical Genomics, University of Michigan.
